How the values were obtained:
Conditions in all cases: concentration: 1 μM, replicates: in singlicate; n = 1
CDKL5 = system: CDKL5
CHEK1 = system: CHEK1
CHEK2 = system: CHEK2
CIT = system: CIT
CLK1 = system: CLK1
CLK2 = system: CLK2
CLK3 = system: CLK3
CLK4 = system: CLK4
CSF1R-autoinhibited = system: CSF1R-autoinhibited
CSF1R = system: CSF1R
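Note: KINOMEscan kinase panel screen.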

SMILES | %Inh (CDKL5) [%] | %Inh (CHEK1) [%] | %Inh (CHEK2) [%] | %Inh (CIT) [%] | %Inh (CLK1) [%] | %Inh (CLK2) [%] | %Inh (CLK3) [%] | %Inh (CLK4) [%] | %Inh (CSF1R-autoinhibited) [%] | %Inh (CSF1R) [%]
Nc1ncnc2occ(-c3ccc4c(c3)CCN4C(=O)Cc3cc(F)ccc3F)c12 [GSK2645446] | 0 | 0 | 21 | 0 | 27 | 0 | 0 | 0 | 0 | 17
COc1cccc(NC(=O)Nc2ccc(C)c(-c3ccc(C(=O)Nc4ccncc4)cc3)c2)c1 [GSK1398474] | 0 | 7 | 0 | 94.8 | 29 | 0 | 65 | 5 | 0 | 86
COc1ccc2cc(-c3nc(-c4ccccc4C(C)C)[nH]c3-c3ccncc3)ccc2c1 [SB-660566] | 37 | 4 | 0 | 28 | 12 | 0 | 0 | 0 | 0 | 8
Cc1c(Cn2c3ccccc3n3c(=O)cc(N4CCOCC4)nc23)cccc1C(F)(F)F [GSK2306394] | 0 | 12 | 0 | 30 | 18 | 11 | 0 | 20 | 0 | 0
CC(=O)c1c(C)c2cnc(Nc3ccn(C)n3)nc2n(C2CCCC2)c1=O | 0 | 0 | 0 | 4 | 19 | 16 | 0 | 9 | 12 | 0
O=C(Nc1n[nH]c2nc(-c3cccs3)c(Br)cc12)C1CCCC1 [SB-743341] | 0 | 9 | 9 | 4 | 0 | 18 | 31 | 12 | 0 | 18
COc1ccc(-c2coc3ccc(-c4nnc(C)o4)cc23)cc1 | 51 | 0 | 13 | 16 | 3 | 22 | 0 | 27 | 7 | 9
COC(=O)C(Cc1ccccc1)NC(=O)NC1CCN(c2ccnc(Nc3ccc(F)cc3)n2)C1 (stereo not shown) [GSK1379714] | 1 | 86 | 14 | 6 | 5 | 0 | 0 | 13 | 35 | 1
CS(=O)(=O)CCNCc1nc(-c2ccc3ncnc(Nc4ccc5c(cnn5Cc5ccccc5)c4)c3c2)cs1.Cl.Cl [GW569716] | 14 | 0 | 57 | 34 | 24 | 0 | 1 | 5 | 39 | 0
O=C1NC(=O)C(c2ccc(Cl)cc2)=C1Nc1cccc(Cl)c1 [SB-317651] | 0 | 0 | 0 | 0 | 91.6 | 34 | 2 | 16 | 6 | 13

Reference: paper PMC5540273 (PLoS ONE, 2017)
